PubChem BioAssay (Tox21)
Results filed as inconclusive are left out. A call without a number means that no potency is given here. Calls of active or inactive are those of the source. Calls follow the shape of the dose curve; as a rule, active = well fitted cell-killing curve with a large enough effect in the repeat runs; inconclusive = weak or mixed curves, or effect the other way; inactive = no such curve, though single readings can be large or run the other way.

Test: qHTS assay for identifying genotoxic compounds that show differential cytotoxicity against isogenic chicken DT40 cell lines with known DNA damage response pathways - Rev3 mutant cell line (AID 743014); also: nearly all actives have a fitted effect of over 55% in size
Settings: chicken DT40 Rev3-/- viability, CellTiter-Glo, 40 h; series mostly up to 68.4 µM
From the text: National Center for Advancing Translational Sciences [NCATS]
NIH Chemical Genomics Center [NCGC]
U.S. Environmental Protection Agency [EPA]
National Institutes of Environmental Health Sciences [NIEHS]
National Toxicology Program [NTP]
U.S. Food and Drug Administration [FDA]
DNA repair pathways play a critical role in cellular homeostasis by repairing DNA damage induced by endogenous processes and xenobiotics. Isogenic chicken DT40 cell lines deficient in different DNA repair pathways can be used to identify genotoxic compounds and aid in characterizing the nature of the DNA damage induced. Two DNA repair-deficient cell lines with disrupted genes, Rad54/Ku70 or Rev3, were used to screen the Tox21 10K compound library. Possible genotoxicity was based on the presence of a significant increase in cytotoxicity in one or more of the DNA repair-deficient cell lines compared to that observed in the parental DNA repair-proficient cell line. CellTiter Glo viability assay (Promega, Madison, WI) was used to measure cell viability in these cells after compound treatment. This assay includes the data from the Rev3 mutant cell line.
Tox21 Assay Protocol Summary:
300 DT40 mutant cells in 5 uL/well were dispensed into white, solid-bottom 1536-well plates using a Multidrop Combi (ThermoFisher Scientific, Waltham, MA) dispenser. After the assay plates were incubated at 37 C/5% CO2 for approximately 0.5 hour, 23 nL of compounds dissolved in DMSO, positive controls or DMSO only was transferred into the assay plate by a pintool work station (Kalypsys, San Diego, CA). The assay plates were incubated at 37 C/5% CO2 for 40 hours. After 5 uL per well of CellTiter-Glo reagent was added into each well of the assay plates, the plates were incubated for 30 min at room temperature and the luminescence intensity of the plates was measured using a ViewLux (PerkinElmer, Shelton, CT) plate reader.
Potency is read from the fitted curve at half-maximal effect.

Compound	Potency
O=C(Nc1ccccc1)c1ccccc1O	48.6 µM (active)
COC(=O)c1ccc(I)cc1S(=O)(=O)NC(=O)Nc1nc(C)nc(OC)n1	inactive
CCO[C@H](Cc1ccc(OCCc2ccc(OS(C)(=O)=O)cc2)cc1)C(=O)O	inactive
O=C(O)CC(=O)C(=O)O	inactive
CN1CCN(C(c2ccccc2)c2ccccc2)CC1	inactive
CCCCCC[C@@H](O)C/C=C\CCCCCCCC(=O)OC	inactive
CC(C)(C)Cl	inactive
OC[C@H]1O[C@@H](OCCc2ccc(O)cc2)[C@H](O)[C@@H](O)[C@@H]1O	inactive
CC(C)=CCC/C(C)=C/CC/C(C)=C/CO	54.5 µM (active)
CCCCCCCCO[C@@H]1O[C@H](CO)[C@@H](O)[C@H](O)[C@H]1O	inactive
COc1cc2nc(N(C)CCCNC(=O)C3CCCO3)nc(N)c2cc1OC (stereo not given)	inactive
CC(CC=O)c1ccccc1 (stereo not given)	inactive
CCN(CC)CCOC(=O)C(Cc1cccc2ccccc12)CC1CCCO1 (stereo not given)	inactive
CCCCCCCCCOS(=O)(=O)O	inactive
C[C@@H](c1ncncc1F)C(O)(Cn1cncn1)c1ccc(F)cc1F (stereo not given in full)	inactive
CC(=O)[O][Al][O]C(C)=O	inactive
O=C(O)c1ccc(-n2nc(-c3ccccc3O)nc2-c2ccccc2O)cc1	18.8 µM (active)
C=C1C(=C/C=C2\CCC[C@]3(C)[C@@H]([C@H](C)/C=C/[C@@H](O)C4CC4)CC[C@@H]23)C[C@@H](O)C[C@@H]1O	11.9 µM (active)
CC1(c2ccccc2)OC(C(=O)O)=CC1=O (stereo not given)	inactive
O=[N+]([O-])c1cccc(S(=O)(=O)O)c1	inactive

Compound	Potency
O=C(OCCc1ccccc1)c1ccccc1	inactive
O=C(OCCCCCCOC(=O)c1ccccc1)c1ccccc1	61.1 µM (active)
COc1cccc(N(C)C(=S)Oc2ccc3c(c2)CCCC3)n1	26.6 µM (active)
C=CCOC(=O)CCC1CCCCC1	inactive
COC(C)(C)CCO	inactive
c1ccc(-c2ccccn2)nc1	24.3 µM (active)
C[C@H](CCC(=O)O)[C@H]1CC[C@H]2[C@@H]3CC[C@@H]4C[C@H](O)CC[C@]4(C)[C@H]3C[C@H](O)[C@]12C	inactive
C=CC(=O)OCCOCCOC(=O)C=C	6.14 µM (active)
CCOc1ccc(O)cc1	54.5 µM (active)
COCC(C)OC(C)=O (stereo not given)	inactive
O=C1c2ccccc2S(=O)(=O)N1CCCCN1CCN(c2ncccn2)CC1	inactive
CC(=O)NO	inactive
O=C1OC(CN2CCOCC2)CN1/N=C/c1ccc([N+](=O)[O-])o1 (stereo not given)	inactive
C#Cc1cccc(Nc2ncnc3cc(OCCOC)c(OCCOC)cc23)c1	21.1 µM (active)
CCN(CC)c1ccc2c(-c3ccccc3C(=O)O)c3ccc(=[N+](CC)CC)cc-3oc2c1	8.63 µM (active)
CC1=CC[C@H](C(C)C)C=C1	68.6 µM (active)
O=C1CCCCCCCCCCCC(=O)OCCO1	27.3 µM (active)
C[C@H]1C[C@H]2[C@@H]3CCC4=CC(=O)C=C[C@]4(C)[C@@]3(Cl)[C@@H](O)C[C@]2(C)[C@@]1(O)C(=O)CO	inactive
C=CCOc1ccccc1OCC(O)CNC(C)C (stereo not given)	inactive
CCCCCCCCCCO[C@@H]1O[C@H](CO)[C@@H](O)[C@H](O)[C@H]1O	61.1 µM (active)
